Results as given in PMC4336329 (PLoS ONE, 2015).
The campaign covered roughly 310,000 compounds. About 2,200 (0.71%) showed an effect of 50% or more. Effects have a minus sign here. For the sample, strong results were picked, then their nearest neighbours and some compounds at random.

What follows are compounds tested against human ether-à-go-go-related gene (hERG) potassium channel (human, UniProt Q12809) (assay: primary screen, population patch clamp on CHO cells stably expressing hERG; higher = less effect of the substance).
Chain of human ether-à-go-go-related gene (hERG) potassium channel (Q12809 whole entry, looked up): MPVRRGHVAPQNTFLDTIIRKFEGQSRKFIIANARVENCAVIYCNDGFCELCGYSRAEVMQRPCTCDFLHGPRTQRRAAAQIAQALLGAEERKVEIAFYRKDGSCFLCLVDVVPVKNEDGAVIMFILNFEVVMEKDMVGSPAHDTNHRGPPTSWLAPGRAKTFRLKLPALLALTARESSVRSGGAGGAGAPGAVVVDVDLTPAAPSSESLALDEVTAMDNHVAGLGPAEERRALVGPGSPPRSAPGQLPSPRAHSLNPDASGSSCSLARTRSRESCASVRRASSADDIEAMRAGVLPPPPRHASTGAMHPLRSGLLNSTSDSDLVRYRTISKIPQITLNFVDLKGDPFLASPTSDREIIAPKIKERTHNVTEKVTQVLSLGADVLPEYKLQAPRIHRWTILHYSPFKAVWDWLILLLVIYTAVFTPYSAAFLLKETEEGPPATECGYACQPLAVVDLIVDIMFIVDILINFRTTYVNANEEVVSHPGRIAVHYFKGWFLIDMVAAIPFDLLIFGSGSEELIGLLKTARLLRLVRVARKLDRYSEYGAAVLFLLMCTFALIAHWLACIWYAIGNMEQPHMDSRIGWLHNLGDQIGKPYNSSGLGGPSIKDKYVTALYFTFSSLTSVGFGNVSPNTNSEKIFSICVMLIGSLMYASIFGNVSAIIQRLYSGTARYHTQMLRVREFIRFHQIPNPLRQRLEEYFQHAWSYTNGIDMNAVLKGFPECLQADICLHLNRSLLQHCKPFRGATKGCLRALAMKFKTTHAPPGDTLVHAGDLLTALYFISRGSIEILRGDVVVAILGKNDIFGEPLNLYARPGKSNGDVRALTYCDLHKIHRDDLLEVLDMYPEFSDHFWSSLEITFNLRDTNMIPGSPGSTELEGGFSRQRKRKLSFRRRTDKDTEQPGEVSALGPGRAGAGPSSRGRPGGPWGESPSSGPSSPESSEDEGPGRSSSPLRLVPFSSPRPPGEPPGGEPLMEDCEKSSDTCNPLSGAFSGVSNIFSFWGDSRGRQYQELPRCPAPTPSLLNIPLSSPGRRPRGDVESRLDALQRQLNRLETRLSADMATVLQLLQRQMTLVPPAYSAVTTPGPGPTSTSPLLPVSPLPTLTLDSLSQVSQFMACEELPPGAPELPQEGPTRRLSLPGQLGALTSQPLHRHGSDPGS

Compound	hERG current change (%, negative = inhibition) at 1uM
COc1ccc(-n2cnnc2SCC(=O)N2CCN(S(=O)(=O)c3ccccc3)CC2)cc1	1.1%
O=S(=O)(NCC(c1cccnc1)N1CCN(Cc2ccccc2)CC1)c1ccc(Cl)cc1 (centres unmarked)	-60.6%
COc1ccccc1Oc1ccc2c(c1)C(=O)N(c1ccc(Br)c3cccnc13)C2=O	1.75%
CCN(CC)Cc1c(O)ccc2occ(C(=O)c3ccc(OC)cc3)c12	-64.2%
COc1cc(OC)cc(C(=O)N2CCC(C(=O)Nc3ccc4c(c3)OCCO4)CC2)c1	12.5%
CCCN1C(=O)/C(=C/C=C2\N(CC)c3ccccc3C2(C)C)SC1=S	5.72%
COc1ccc(N2CCN(CC(O)COc3cc(C)ccc3C)CC2)cc1.Cl (centres unmarked)	-9.86%
COCCn1c(C)cc(C(=O)CSc2nnnn2C2CCCC2)c1C	-58.4%
CN1CCN(CCc2nc3cc(NC(=O)COc4ccc(Cl)cc4)ccc3n2C)CC1	-7.52%
O=C1OC(NC(=O)c2ccccc2)C(n2cc(CO)nn2)=C1Cl (centres unmarked)	-3.22%
Cl.OCCN1CCN(CCOc2ccccc2-c2ccccc2)CC1	6.46%
CCC(CC)C(=O)NCCc1ccc(F)cc1	10.2%
Cc1ccc2c(CN3CCC(C)CC3)cc(=O)oc2c1	-1.03%
COc1ccc(CN2CCN(c3ccccc3F)CC2)c(OC)c1	-57.8%
Cc1cccc(OCC(=O)Nc2ccc3c(c2)nc(CCN2CCC(C)CC2)n3C)c1	-47.9%
CC(C)NC(=S)N=Nc1c(O)[nH]c2ccc([N+](=O)[O-])cc12	18.4%
COc1cc(C(CCN2CCN(c3ccccc3)CC2)c2c(OC)cc(OC)c3c(C)cc(=O)oc23)cc(OC)c1OC (centres unmarked)	9.23%
CCc1cccc(CC)c1NC(=O)CN1C2CCCC1CC(NC(=O)Nc1cccc(OC)c1)C2 (centres unmarked)	9.12%
CCCOc1ccc(C(=O)N2CCN(c3ccc(N)cc3Cl)CC2)cc1	-6.51%
CN(C)CCNc1nc2c(c(=O)[nH]c(=O)n2C)n1CC(O)COc1ccc(Cl)cc1 (centres unmarked)	5.04%
COc1cccc(C(=O)OCC(=O)NC(C)CCc2ccccc2)c1O (centres unmarked)	13.8%
Cc1nc2ccc([N+](=O)[O-])cc2c(=O)n1Cc1ccc([N+](=O)[O-])cc1	-76.5%
CC(C)Cn1c(-c2ccc(F)cc2)n[nH]c1=S	11.6%

Compound	hERG current change (%, negative = inhibition) at 1uM
CSc1ccc(/C=C2\CCn3c2nc2cc(C(=O)O)ccc2c3=O)cc1	15.6%
CCOc1ccc(N2CC(C(=O)Nc3ccc(S(=O)(=O)N4CCCC4)cc3)CC2=O)cc1 (centres unmarked)	6.22%
O=C(/C=C/c1cccc(F)c1)N1CCN(c2ccccn2)CC1	-68.4%
Cc1n(C)c2cc(Cl)ccc2[n+]1Cc1ccccc1.[I-]	4.11%
COC(=O)C(CCCCNC(=O)c1ccc([N+](=O)[O-])cc1)NC(=O)c1ccc([N+](=O)[O-])cc1 (centres unmarked)	-84.2%
CCOC(=O)c1cc(S(=O)(=O)N2CCN(Cc3ccccc3)CC2)cn1C	7.46%
CC1CCCCN1C(=O)c1ccc(COc2ccc([N+](=O)[O-])cc2)o1 (centres unmarked)	-18.9%
Cc1ccc(NC(=O)Cn2cnc3ccccc32)cc1C	6.29%
O=C(COc1ccc(Br)cc1F)NC1CCN(Cc2ccccc2)CC1	-64.8%
Cc1ccc(-n2[nH]c(C)c(/C=N/Nc3ccc([N+](=O)[O-])cc3[N+](=O)[O-])c2=O)cc1C	9.38%
CC(C)CN(C(=O)CSc1nnc2ccccn12)C1CCS(=O)(=O)C1 (centres unmarked)	8.69%
CC(C)c1csc(CN2CCN(Cc3ccc(F)c(F)c3)C(CCO)C2)n1 (centres unmarked)	2.23%
COc1cc(OC)cc(C(=O)NC(=S)Nc2nnn(C)n2)c1	13%
COc1cc(CN2CCC(CO)(Cc3cccc(C(F)(F)F)c3)CC2)ccc1F	-15.9%
O=C(CCc1nnc(CCCCc2ccccc2)o1)NCCN1CCOC1=O	9.65%
C/C(N)=C(/C#N)C(=O)COC(=O)CCSc1ccccc1Cl	12.1%
O=C(CC1SC(=Nc2ccccc2F)N(CCN2CCOCC2)C1=O)Nc1ccc(F)cc1F (centres unmarked)	1.58%
CCc1ccc(NC(=O)C(=O)NCCN2CCN(S(C)(=O)=O)CC2)cc1	18.2%
CC[n+]1c(/C=C/Nc2ccccc2)oc2ccccc21.[I-]	-64.9%
COc1ccc(CC(=O)N2CCN(S(=O)(=O)c3cc(Cl)ccc3Cl)CC2)cc1	14%
CCOC(=O)N1CCN(CCC(=O)Nc2ccc(OC)cc2OC)CC1	3.55%
COCCN(CCOC)S(=O)(=O)c1ccc(C(=O)NC2CCN(Cc3ccccc3)CC2)cc1.Cl	-1.24%
Cc1ccc(NC(=O)c2nn(C34CC5CC(CC(C5)C3)C4)cc2[N+](=O)[O-])cc1	-2.47%

Compound	hERG current change (%, negative = inhibition) at 1uM
COc1cccc(CC2(CO)CCN(Cc3cccn3-c3cccnc3)CC2)c1	-6.04%
Cc1nn(C/C(C#N)=N\O)c(C)[n+]1N.[Cl-]	11.8%
O=C(NCCN1CCOCC1)c1ccc(N2CCCC2)c([N+](=O)[O-])c1	-2.75%
CCc1nc2ccc(C(=O)N3CCN(c4ccc([N+](=O)[O-])cc4)CC3)cc2nc1CC	-38.2%
CC(=O)c1ccc(NC(=O)CN2CCC(C(=O)c3ccc(F)cc3)CC2)cc1	6.3%
CCn1c(N2CCN(C(=O)/C=C/c3ccccc3)CC2)nc2ccccc21	-77.4%
N#Cc1ccc(-c2ccc(OCC(O)CN3CCCCC3)cc2)cc1 (centres unmarked)	-52.1%
CN(CCc1ccccn1)Cc1ccc(Cl)c(Cl)c1	-0.903%
CCn1c(SCC(=O)NC2CCS(=O)(=O)C2)nnc1-c1ccccc1 (centres unmarked)	6.72%
CCCN(CCC)S(=O)(=O)c1ccc(NC(=O)c2cc(C(=O)OC)cc([N+](=O)[O-])c2)cc1	16.7%
C=CCc1cc(Cl)ccc1OCCCn1ccnc1.O=C(O)C(=O)O	7.27%
COc1ccc(S(=O)(=O)Nc2ccc(Cc3ccncc3)cc2)cc1C	0.33%
CCCOC(=O)c1ccc(NC(=O)CN(C)Cc2cccs2)cc1	11.8%
CC(C)(CO)CN1CCC(n2nccc2NC(=O)C2CCCC2)CC1	10.2%
COc1cc(Cl)cc(/C=C/c2ccc3ccccc3n2)c1OC(C)=O	16.6%
C/C(CC(=O)Nc1cccc(Cl)c1Cl)=N\NC(=O)c1ccccc1C	8.35%
CC(C)(C)c1ccc(C(=O)C2CCCN(C3CCC3)C2)cc1 (centres unmarked)	10.7%
COc1ccc(-n2c(SCC(=O)NCc3cccs3)nnc2-c2ccoc2C)cc1	-55.9%
Nc1ccccc1C(=O)NCc1ccccc1	1.59%
COc1ccc(OCC(=O)N2CCN(C(=O)c3ccc([N+](=O)[O-])cc3)CC2)cc1	-43.2%
COc1ccc(CCn2c(=N)c(C(=O)NCc3ccco3)cc3c(=O)n4cccc(C)c4nc32)cc1	-76.6%
CCc1ccc(C(=O)OCC(=O)Nc2cccc(S(=O)(=O)NC3=NCCCCC3)c2)cc1	7.29%
O=C(CCCN1C(=O)/C(=C\c2cccs2)SC1=S)NNC(=O)c1ccncc1	4.39%

Compound	hERG current change (%, negative = inhibition) at 1uM
CCn1c(=O)c(C(=O)CN2CCOCC2)c(N)n(Cc2ccccc2)c1=O	-0.674%
Cc1nn2c(-c3ccc(Cl)cc3Cl)nnc2s1	-0.908%
CSCCC(/C(O)=C(\C#N)c1nc2ccccc2[nH]1)N1C(=O)c2ccccc2C1=O (centres unmarked)	5.68%
Cl.c1ccc(CN2CCN(c3nc(NCc4ccco4)c4ccccc4n3)CC2)cc1	-54.5%
CC(=O)NC(CC(=O)OCc1ccc([N+](=O)[O-])cc1)c1ccccc1 (centres unmarked)	-27%
O=C(C[n+]1cn(C(F)F)c2ccccc21)c1ccc(Br)cc1.[Br-]	3.52%
COC(=O)c1ccc(N2C(=O)CC(N(C)Cc3ccccc3)C2=O)cc1 (centres unmarked)	13.1%
COc1cccc(C(=O)C2CCCN(Cc3ccc(OC)c(Cn4cncn4)c3)C2)c1 (centres unmarked)	-20.2%
Brc1ccc(OCCCCN2CCCCC2)cc1	-11.6%
Cc1cc(C)c2nc(C(F)(F)F)nc(NCCCN3CCOCC3)c2c1	9.96%
C/C(=N/NC(=O)c1ccc(O)cc1)c1cccc([N+](=O)[O-])c1	9.78%
Cc1cc(C)cc(OCC(=O)Nc2ccc3c(c2)OCCO3)c1	15.5%
CC1CCCN(CC(O)COC(c2ccccc2)c2ccccc2)C1 (centres unmarked)	-15%
COc1ccc(/C=C(/NC(=O)c2ccc([N+](=O)[O-])cc2)C(=O)NC(C)(C)C)cc1	-10.7%
COC(=O)c1ccc(-c2nc(CN3CCCN(C(=O)c4ccco4)CC3)c(C)o2)cc1	-15%
COc1cc2c3nnc(-c4ccc(F)cc4)c-3cn(Cc3ccc(F)cc3)c2cc1OC	-5.13%
Cc1ccc(S(=O)(=O)N2CCN=C2SCc2ccc(Cl)c(Cl)c2)cc1	10.2%
Cc1ccc(CN2CCN(Cc3nc(C(C)C)cs3)CC2CCO)cc1 (centres unmarked)	-50.8%
O=C(NCc1ccccc1)C(c1ccco1)N(C(=O)c1csnn1)C1CC1 (centres unmarked)	11.6%
COc1ccc(CN2CCN(Cc3cccc4nonc34)CC2CCO)c(C)c1C (centres unmarked)	-7.13%
